Screening results deposited in PubChem by National Center for Advancing Translational Sciences (NCATS).
TDP1 cell CPT: growth inhibition of DT40 Tdp1-/-;hTDP1 cells with camptothecin (screen for TDP1 inhibitors) | chicken DT40 Tdp1-/-;hTDP1 cells + 20 nM CPT, ATP luminescence, 48 h | Potency, µM (doses to about 46.2 µM), actives largely listed as inhibitors | 12% of 420,000 active | AID 686979; further: nearly all actives have a fitted effect of over 55% in size
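Chicken DT40 Tdp1-/- cells complemented with human TDP1, 400 cells/well, exposed to compounds plus 20 nM camptothecin for at least 48 h at 37 C; viability read as ATP content by CellTiter-Glo luminescence.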
IL1B secr inh: blocks inflammasome-driven IL-1 beta release; THP-1 LPS/ATP IL-1B secretion, AlphaLISA, 16 h; hits give low values; activity change, % at 57.5 µM; 4.7% of 360,000 active; AID 743279; in the data active means activity change below about -50%; inconclusive means mostly about -30% to -49%
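THP-1 cells pretreated 1 hr with compounds (up to 57.5 uM final), then stimulated with LPS (250 ng/mL final) plus ATP (1.25 mM final); secreted IL-1B measured by AlphaLISA after 16 hr, decreased signal indicating inhibition.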
HT1080 IDH1KD tx: HT-1080 IDH1 knockdown cell toxicity (counter line) | HT-1080 IDH1 knockdown viability, ATP luminescence, 48 h | Potency, µM (highest dose often 46.1 µM), usual class: cytotoxic | 2% of 360,000 active | AID 686971
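Luminescent ATP read-out (CellTiter-Glo, 10 min at room temperature) after 48 h compound exposure at 37 °C gave viability of IDH1-knockdown HT-1080 cells. Activity was normalised to DMSO and cell-free wells, then fitted as concentration-response curves.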
TDP1 cell noCPT: qHTS for Inhibitors of human tyrosyl-DNA phosphodiesterase 1 (TDP1): qHTS in cells in absence of CPT; DT40 Tdp1-/- hTDP1 cells, no CPT, ATP luminescence, 48 h; Potency, µM (highest dose often 46.2 µM), most hits filed as inhibitors; 15% of 420,000 active; AID 686978, 2013; further: nearly all actives have a fitted effect of over 55% in size
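Cells were dispensed at 400 per well, compounds added by pin tool, plates incubated ≥48 hr at 37 °C, then CellTiter-Glo added for 30 min at room temperature before luminescence reading. Line: DT40 Tdp1-/- complemented with hTDP1; camptothecin omitted.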
HT1080NT lethal: kills 2HG-producing HT-1080-NT fibrosarcoma cells. HT-1080-NT fibrosarcoma viability, CellTiter-Glo ATP luminescence, 48 h. Potency, µM (doses to about 46.1 µM), most hits filed as cytotoxic. 1.6% of 360,000 active. AID 686970;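 further: NT is the 2HG producing partner of a matched IDH1 knockdown line; nearly all actives have a fitted effect of over 55% in size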
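Read-out is CellTiter-Glo luminescence after 10 minutes at room temperature, following 48 hours' compound treatment of HT-1080-NT cells (750 cells/well, RPMI, 5% FBS, 37 degrees C).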
Of the large screens only hits and unclear results are named; the others gave an inactive call. Only some compounds are listed: those with a hit (about 19% of all), similar ones and a draw of the others. Unless noted, the call rests on the fitted dose curve; in most records, active means well fitted curve in the direction sought with a large enough effect; inconclusive means small, poorly fitted or top-dose-only effect, or another doubt; inactive means no such curve, though single readings can be large; an effect the other way counts as inactive or inconclusive.

CC(=O)Nc1ccc(NC(=O)c2oc3cc(C)c(C)cc3c2C)cc1	IL1B secr inh -50.5
O=C(CCNC(=O)c1ccc(Br)cc1)Nc1ncccc1O	none
CCOC(=O)C1=C(CSc2nc3c(cc2C#N)CN(C)CC3)OC(N)=C(C#N)C1c1ccccc1 (stereo not drawn)	TDP1 cell CPT inconclusive, TDP1 cell noCPT 29µM
Cc1cc2oc(=O)cc(CN(Cc3ccccc3)Cc3ccccc3)c2cc1Cl	TDP1 cell CPT inconclusive, HT1080 IDH1KD tx inconclusive, TDP1 cell noCPT inconclusive
O[C@@H]1CN(CC2CCCCC2)[C@@H](c2ccc(Cl)cc2)C[C@H]1n1cc(C2CC2)nn1	TDP1 cell CPT inconclusive, IL1B secr inh -51, TDP1 cell noCPT 23µM
COC(=O)N/N=C/c1cn(Cc2ccccc2Cl)c2ccccc12	TDP1 cell CPT 18µM, HT1080 IDH1KD tx inconclusive, TDP1 cell noCPT 21µM
Clc1ccc(-c2nnc(-c3ccccc3)c(N3CCSCC3)n2)cc1	TDP1 cell CPT 20.6µM, TDP1 cell noCPT inconclusive
CC/C(O)=C1\C(=O)CC(c2ccccc2)CC1=NCCc1c(C)[nH]c2ccc(C)cc12 (stereo not drawn)	TDP1 cell CPT inconclusive, TDP1 cell noCPT 23µM
COc1cc2c(C)nc(C)c(C#N)c2cc1OC	TDP1 cell noCPT inconclusive
CCOc1ccc(N2C(=O)CC(NCC#N)C2=O)cc1 (stereo not drawn)	TDP1 cell CPT inconclusive, TDP1 cell noCPT inconclusive
Cc1c([N+](=O)[O-])c([N+](=O)[O-])nn1CC(=O)NCCc1ccccc1	IL1B secr inh -90
CC1(C)C2CC=C(/C=N/NC(=O)c3ccc(O)cc3)C1C2 (stereo not drawn)	IL1B secr inh -54
COc1ccc(C(=O)NCC2OCCc3ccccc32)cc1OC (stereo not drawn)	IL1B secr inh inconclusive
CSc1ccc(/C=N/NC(=O)c2ccc(O)cc2)cc1	TDP1 cell CPT 26µM, TDP1 cell noCPT inconclusive
CC(C)c1ccc(C(C(=O)NC2CCCCC2)N(C(=O)c2csnn2)C2CC2)cc1 (stereo not drawn)	TDP1 cell CPT inconclusive, TDP1 cell noCPT inconclusive
CCOc1ccc(S(=O)(=O)N(C)CC(=O)NC2CCCC2)cc1	none
COc1ccc(S(=O)(=O)N2CCN(CCOc3ccc(Br)cc3)CC2)cc1OC	TDP1 cell CPT inconclusive, HT1080 IDH1KD tx inconclusive, TDP1 cell noCPT 14.6µM
O=C1CC(c2ccc3c(c2)OCCO3)Oc2ccccc21 (stereo not drawn)	TDP1 cell CPT inconclusive
CC(=O)Nc1cc(-c2ccccc2)cn2c(-c3cccc(C(C)=O)c3)cnc12	TDP1 cell CPT 15µM, HT1080 IDH1KD tx inconclusive, TDP1 cell noCPT 10µM
COc1ccc(NC(=O)C[C@H]2C(=O)N(Cc3ccccc3)C[C@@H]2CSC)cc1	TDP1 cell CPT inconclusive, TDP1 cell noCPT inconclusive
CCN(c1ccc(NC(=O)COC(=O)C2CCN(c3ccc(C(F)(F)F)cn3)CC2)cc1)C(C)C	TDP1 cell CPT inconclusive, TDP1 cell noCPT inconclusive
COc1cc2nc(CN3CCC(C(O)(c4ccccc4)c4ccccc4)CC3)[nH]c(=O)c2cc1OC	TDP1 cell CPT inconclusive, TDP1 cell noCPT 18µM
COc1ccc(OC)c(S(=O)(=O)Nc2ccc3c(c2)n(C)c(=O)n3C)c1	TDP1 cell CPT inconclusive, TDP1 cell noCPT inconclusive
O=C1[C@H](Cc2ccccc2)NCCCC[C@@H](c2ccc(Cl)cc2)N1Cc1ccccc1	TDP1 cell CPT 18.4µM, IL1B secr inh -53.1, HT1080 IDH1KD tx inconclusive, TDP1 cell noCPT 13µM, HT1080NT lethal inconclusive
O=C(NCC1(N2CCOCC2)CCCCC1)c1cccc(S(=O)(=O)N2CCc3ccccc3C2)c1	TDP1 cell CPT 18µM, TDP1 cell noCPT inconclusive
Cc1ccc2nc(-c3ccc(C)o3)c(NC3CCCC3)n2c1	TDP1 cell CPT 11µM, TDP1 cell noCPT 13µM (no result: IL1B secr inh)
Cc1nc(C(=O)Nc2cc(Cl)ccc2Cl)nn1-c1cc(OC(C)C)c(Cl)cc1Cl	TDP1 cell CPT 16µM, TDP1 cell noCPT 12µM, HT1080NT lethal inconclusive
OCCC1CN(Cc2cnc(-c3ccc(Cl)cc3)nc2)CCN1C1CCCC1 (stereo not drawn)	TDP1 cell CPT 23µM, IL1B secr inh -73, HT1080 IDH1KD tx inconclusive, TDP1 cell noCPT 15µM, HT1080NT lethal inconclusive
CCn1c(C)nc2cc(C(=O)N/N=C/c3ccccc3)ccc21	none
CCOc1ccc(C(CC(=O)O)NC(=O)C(CC)c2ccccc2)cc1 (stereo not drawn)	none
CC(=O)NC(c1ccccc1)c1nc(-c2ccc(C)c(C)c2)cs1 (stereo not drawn)	TDP1 cell CPT 16.4µM, IL1B secr inh inconclusive, HT1080 IDH1KD tx inconclusive, TDP1 cell noCPT 18.4µM, HT1080NT lethal inconclusive
Cc1ccccc1-c1cc(C(=O)NCc2cccc(Br)c2)n(CC2CC(c3cccnc3)=NO2)n1 (stereo not drawn)	TDP1 cell CPT inconclusive, TDP1 cell noCPT 18µM
CCOC(=O)COn1c(=O)c(=O)n(O)c2ccccc21	TDP1 cell CPT inconclusive
Cc1ccc(CSCC(=O)N2CCOCC2)cc1	TDP1 cell CPT 6.5µM, TDP1 cell noCPT 10µM
CCNc1ncc2nc(-c3ccc(F)cc3)c(=O)n(CCc3ccccc3)c2n1	none (no result: IL1B secr inh, HT1080 IDH1KD tx, HT1080NT lethal)
O=C(c1ccccc1NS(=O)(=O)c1ccc(Br)cc1)N1CCOCC1	IL1B secr inh -53
COc1ccc(S(=O)(=O)N2CCN3CCCC3C2)cc1 (stereo not drawn)	none
COc1ccccc1CNc1cc(C)ccn1	TDP1 cell CPT inconclusive
O=C(Nc1ccc(-c2nc3cc(NC(=O)c4cccs4)ccc3o2)cc1)c1cccs1	TDP1 cell CPT 11µM, TDP1 cell noCPT 13µM
Cc1cccc(C)c1NC(=O)C(c1ccccc1OC(F)(F)F)N1CCN(c2ccc(F)cc2)CC1 (stereo not drawn)	TDP1 cell CPT inconclusive, TDP1 cell noCPT inconclusive
O=C(Nc1nnc2n1CCS2)c1ccc(Br)o1	none
CCOC(=O)C1CCN(CC(=O)Nc2cc(C)c3c(=O)oc4ccccc4c3n2)CC1	none (no result: IL1B secr inh, HT1080 IDH1KD tx, HT1080NT lethal)
